The source of these data is PubChem BioAssay.

Experiment [1] in a line: anti-His antibody binders, primary screen, artefact control for SMM control protein annotation, biochemical, small-molecule microarray, 635 nm fluorescence (AID 1128).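 Note: score merges feature fluorescence with signal-to-noise for each printed compound spot.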 Particulars: anti-His Alexa647 antibody binding, higher = more signal.
Experiment [2] has as its system Human papillomavirus type 1a E7 protein (residues 1-88). The experiment can be described thus: HPV1a E7 small-molecule binders, primary screen, biochemical, small-molecule microarray, residues 1-88, 635 nm (AID 1129). The conditions noted are these: small-molecule microarray binding, fluorescence 635 nm; higher = more signal.
Experiment [3] has as its target Focal adhesion kinase 1 (Homo sapiens) (UniProt Q05397). The experiment can be described thus: small-molecule microarray binders of FAK, primary screen, biochemical, 635/667 nm fluorescence, BSA, DTT (AID 1130).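 Note: composite of spot emission at 667 nm and signal to noise over triplicate slides.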 The conditions noted are these: PTK2 binding, 635 nm fluorescence, higher = more signal.
The test system of experiment [4] is Fibrinogen (Alexa647-labelled). The experiment can be described thus: fibrinogen binders on compound microarrays, profiling panel, artefact control for SMM control-protein annotation, biochemical, small-molecule microarray, 635/667 nm fluorescence (AID 1131).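 Note: z-score merges 667 nm fluorescence with per-spot signal-to-noise over triplicate slides.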 Particulars: fibrinogen-A647 binding fluorescence, higher = more signal.
In experiment [5] the target is Follistatin (Homo sapiens) (UniProt P19883). The experiment can be described thus: follistatin binders on small-molecule microarrays, primary screen, biochemical, small-molecule microarray, 635/667 nm fluorescence (AID 1132). Particulars: FST binding, 635 nm fluorescence, higher = more signal.
Experiment [6] addresses Fibroblast growth factor 2 (Homo sapiens) (UniProt P09038). The experiment can be described thus: FGF2 binders on small-molecule microarrays, primary screen, biochemical, small-molecule microarray, 635/667 nm fluorescence (AID 1133). Particulars: small-molecule microarray binding, FGF2, fluorescence 635/667; higher = more signal.
Experiment [7] is described as follows: mitochondrial membrane potential change in A549 cells, profiling panel, cell-based, JC-1 fluorescence, basal, 24 h, 100 nL (AID 1138).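 Note: A549 lung adenocarcinoma cells under basal conditions with no added stimulus; test concentration not given here.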 Particulars: higher = more signal.
Experiment [8] concerns Lefty1. Description: Lefty1 binders on small-molecule microarrays, primary screen, biochemical, small-molecule microarray, 635/667 nm fluorescence (AID 1139). Particulars: small-molecule microarray binding, fluorescence 635/667; higher = more signal.
The test system of experiment [9] is wheat germ agglutinin (Triticum aestivum), Alexa647-labelled. The experiment can be described thus: wheat germ agglutinin binders on compound microarrays, profiling panel, artefact control for SMM control-protein annotation, biochemical, small-molecule microarray, 635/667 nm fluorescence (AID 1140).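 Note: score merges 667 nm feature emission with signal to noise over triplicate slides.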 Particulars: WGA-A647 binding, 635 nm fluorescence, higher = more signal.

Experiment [10] addresses Luciferin 4-monooxygenase (Photinus pyralis) (UniProt P08659). Description: firefly luciferase enzyme inhibitors, primary screen, biochemical, luminescence, purified enzyme, 2006 set (AID 1141).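 Note: cell-free assay with purified firefly luciferase at 100 ng per well in PBS; test concentration not given here.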 The conditions noted are these: SteadyGlo luminescence, 30 min, higher = more signal, called active from +8 up or from −8 down.
Experiment [11] deals with Wnt5a (protein binding on small-molecule microarray). The experiment can be described thus: Wnt5a binders on small-molecule microarray, primary screen, biophysical, 635/667 nm fluorescence (AID 1142).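 Note: fluorescence read at 667 nm with signal to noise per printed feature.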 The conditions noted are these: 635 nm fluorescence, higher = more signal.
The nature of experiment [12]: cell viability in Huh7 cells, primary screen, cytotoxicity control for HCV replication inhibitor project, CellTiter-Glo luminescence, basal, 48 h (AID 1143).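 Note: Huh7 hepatoma cells carrying a hepatitis C replication reporter with no stimulus; test concentration not given here.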 The conditions noted are these: Huh7 HCV replicon, higher = more signal, called active from +8 up or from −8 down.
The nature of experiment [13]: P. aeruginosa biofilm formation inhibitors, primary screen, PAO1 strain, BacTiter-Glo luminescence, LB-PBS (AID 1144). The conditions noted are these: 12 h, higher = more signal.
The nature of experiment [14]: CREB reporter modulators without forskolin, primary screen, cell-based, PC12, CRE-LacZ reporter, unstimulated (AID 1145). The conditions noted are these: no forskolin, luminescence, 4.5 h, higher = more signal, called active from +8 up or from −8 down.
A short description of experiment [15]: CREB reporter modulators under forskolin, primary screen, cell-based, PC12, CRE-LacZ reporter, forskolin-stimulated (AID 1146).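 Note: PC12 cells with 6xCRE LacZ reporter stimulated by forskolin 10 µM; beta-galactosidase reporter signal reflecting CREB driven transcription.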 Particulars: luminescence, 4.5 h, higher = more signal, called active from +8 up or from −8 down.
Experiment [16] addresses Streptavidin (Streptomyces avidinii) (UniProt P22629). The experiment can be described thus: streptavidin binders on small-molecule microarray, primary screen, artefact control for SMM compound annotation, biophysical, 635/667 nm fluorescence (AID 1147).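 Note: signal reflects streptavidin binding to arrayed compounds as a control protein.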 The conditions noted are these: streptavidin binding, higher = more signal.
Experiment [17] in a line: small-molecule binders of probe aInhba, primary screen, biochemical, small-molecule microarray, 635/667 nm fluorescence (AID 1148).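 Note: score merges 667nm spot fluorescence with signal-to-noise for antibody binding to printed compounds.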 Particulars: higher = more signal.
Experiment [18] has as its target Torsin-1A (Homo sapiens) (UniProt O14656). The experiment can be described thus: torsin A binders from cell lysate, primary screen, small-molecule microarray, wild-type, 635/667 nm (AID 1149). The conditions noted are these: COS7 hTOR1A-WT lysate, 635 nm fluorescence, higher = more signal.
The target is the same in experiment [19]. The experiment can be described thus: small-molecule binders of mutant TOR1A in lysate, primary screen, cell lysate, small-molecule microarray, COS7 lysate, 635/667 nm fluorescence (AID 1150).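 Note: score pools 667 nm emission and signal to noise measuring lysate protein binding.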 The conditions noted are these: COS7 hTOR1A mutant lysate, 635 nm fluorescence, higher = more signal.
The test system of experiment [20] is Sonic hedgehog protein (Shh). The experiment can be described thus: small-molecule binders of Shh protein, primary screen, biochemical, small-molecule microarray, 635/667 nm fluorescence (AID 1151).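 Note: Shh protein binding to compounds spotted on small-molecule microarray slides; score combines spot fluorescence intensity with signal-to-noise across triplicate slides.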 The conditions noted are these: small-molecule microarray binding, 635 nm fluorescence; higher = more signal.

Values joined by “and” are separate entries in the source; they are usually repeats but may differ in a detail not shown here. Identical values can stand only once. Active and inactive are the calls of the source. Unless noted, the rule behind the calls is not given here.

Chain of Focal adhesion kinase 1 (Homo sapiens) (Q05397 whole entry, looked up): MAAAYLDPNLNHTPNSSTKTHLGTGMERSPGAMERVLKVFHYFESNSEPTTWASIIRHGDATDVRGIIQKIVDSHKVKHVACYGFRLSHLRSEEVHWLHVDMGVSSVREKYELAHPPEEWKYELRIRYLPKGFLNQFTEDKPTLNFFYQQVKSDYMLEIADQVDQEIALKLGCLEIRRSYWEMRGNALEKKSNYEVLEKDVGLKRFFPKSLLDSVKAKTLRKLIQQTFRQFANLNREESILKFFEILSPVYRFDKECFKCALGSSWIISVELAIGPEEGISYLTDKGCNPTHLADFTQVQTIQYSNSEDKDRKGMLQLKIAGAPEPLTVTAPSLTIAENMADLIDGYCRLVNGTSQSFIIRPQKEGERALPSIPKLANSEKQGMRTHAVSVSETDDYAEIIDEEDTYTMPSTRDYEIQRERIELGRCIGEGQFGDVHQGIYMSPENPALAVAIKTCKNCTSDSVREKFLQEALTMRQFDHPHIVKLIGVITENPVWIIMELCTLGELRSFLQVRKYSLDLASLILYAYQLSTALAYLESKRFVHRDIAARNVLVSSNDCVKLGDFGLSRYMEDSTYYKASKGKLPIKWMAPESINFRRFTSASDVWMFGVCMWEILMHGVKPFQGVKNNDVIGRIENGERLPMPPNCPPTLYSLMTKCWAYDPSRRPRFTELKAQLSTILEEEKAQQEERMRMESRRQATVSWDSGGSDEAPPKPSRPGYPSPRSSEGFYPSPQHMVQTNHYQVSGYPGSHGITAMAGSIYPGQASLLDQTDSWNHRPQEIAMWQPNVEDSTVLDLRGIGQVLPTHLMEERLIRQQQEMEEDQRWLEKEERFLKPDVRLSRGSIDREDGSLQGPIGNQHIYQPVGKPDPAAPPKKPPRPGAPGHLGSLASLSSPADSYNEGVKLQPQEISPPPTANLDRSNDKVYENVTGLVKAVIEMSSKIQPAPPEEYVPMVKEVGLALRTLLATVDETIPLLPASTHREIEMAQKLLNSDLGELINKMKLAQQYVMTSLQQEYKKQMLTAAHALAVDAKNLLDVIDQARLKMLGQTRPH
Chain of Streptavidin (Streptomyces avidinii) (P22629 whole entry, looked up): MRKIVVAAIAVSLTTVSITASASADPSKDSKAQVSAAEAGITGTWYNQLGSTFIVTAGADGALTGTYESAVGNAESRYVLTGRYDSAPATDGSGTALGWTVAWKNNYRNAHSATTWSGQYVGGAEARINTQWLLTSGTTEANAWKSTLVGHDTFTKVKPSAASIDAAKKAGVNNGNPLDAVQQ
Chain of Fibroblast growth factor 2 (Homo sapiens) (P09038 whole entry, looked up): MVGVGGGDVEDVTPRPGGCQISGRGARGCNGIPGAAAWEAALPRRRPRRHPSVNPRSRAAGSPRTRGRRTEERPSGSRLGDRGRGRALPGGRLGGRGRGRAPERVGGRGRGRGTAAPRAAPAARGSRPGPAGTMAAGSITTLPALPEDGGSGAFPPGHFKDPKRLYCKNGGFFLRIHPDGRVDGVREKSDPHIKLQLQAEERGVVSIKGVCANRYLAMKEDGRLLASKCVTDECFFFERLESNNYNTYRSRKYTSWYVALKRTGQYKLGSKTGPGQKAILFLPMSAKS
Chain of Luciferin 4-monooxygenase (Photinus pyralis) (P08659 whole entry, looked up): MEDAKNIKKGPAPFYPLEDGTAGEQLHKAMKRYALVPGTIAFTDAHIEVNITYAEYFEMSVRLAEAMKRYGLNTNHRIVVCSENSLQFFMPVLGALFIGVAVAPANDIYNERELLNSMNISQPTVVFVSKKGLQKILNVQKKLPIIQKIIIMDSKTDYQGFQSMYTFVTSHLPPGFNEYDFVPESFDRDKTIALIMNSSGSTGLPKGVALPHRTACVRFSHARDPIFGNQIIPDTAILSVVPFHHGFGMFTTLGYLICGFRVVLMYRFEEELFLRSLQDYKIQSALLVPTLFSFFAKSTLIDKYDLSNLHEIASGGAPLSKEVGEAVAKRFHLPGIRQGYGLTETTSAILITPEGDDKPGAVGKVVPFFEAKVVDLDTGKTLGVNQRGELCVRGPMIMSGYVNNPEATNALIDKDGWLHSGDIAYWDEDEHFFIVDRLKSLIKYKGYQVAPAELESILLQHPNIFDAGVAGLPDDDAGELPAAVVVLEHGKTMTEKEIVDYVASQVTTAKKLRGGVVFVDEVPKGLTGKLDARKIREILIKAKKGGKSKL
Chain of Torsin-1A (Homo sapiens) (O14656 whole entry, looked up): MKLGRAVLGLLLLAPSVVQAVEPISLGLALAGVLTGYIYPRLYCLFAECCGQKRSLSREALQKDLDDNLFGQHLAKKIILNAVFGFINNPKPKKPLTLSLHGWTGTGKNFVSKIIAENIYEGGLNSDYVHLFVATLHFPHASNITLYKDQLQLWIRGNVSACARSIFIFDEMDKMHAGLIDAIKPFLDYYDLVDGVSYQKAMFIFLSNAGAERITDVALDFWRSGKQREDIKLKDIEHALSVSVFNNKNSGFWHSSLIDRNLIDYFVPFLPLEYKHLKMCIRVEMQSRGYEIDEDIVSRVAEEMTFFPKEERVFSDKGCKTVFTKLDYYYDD
Chain of Follistatin (Homo sapiens) (P19883 whole entry, looked up): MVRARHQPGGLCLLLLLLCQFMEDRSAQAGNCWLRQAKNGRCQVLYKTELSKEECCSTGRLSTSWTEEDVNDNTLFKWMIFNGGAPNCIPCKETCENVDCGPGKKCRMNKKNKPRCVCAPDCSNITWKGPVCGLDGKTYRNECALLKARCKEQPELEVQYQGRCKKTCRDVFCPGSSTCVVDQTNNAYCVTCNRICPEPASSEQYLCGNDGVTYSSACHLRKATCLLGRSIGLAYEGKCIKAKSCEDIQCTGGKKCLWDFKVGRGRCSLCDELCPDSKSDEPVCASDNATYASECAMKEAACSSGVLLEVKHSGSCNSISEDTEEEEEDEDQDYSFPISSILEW

As to `C[C@@H](ON=C1[C@H]2CCn3c(=O)n(-c4ccccc4)c(=O)n3[C@H]2[C@H](O)[C@@H]2O[C@H]12)c1cn([C@H](CO)Cc2ccccc2)nn1`, the composite z-score in experiment [1] was 2.66; in experiment [2] it was 0.23; in [3] it was -0.109; in experiment [4], 0.343; in [5] it was 0.523; in experiment [6] it was 0.185. The composite z-score in experiment [8] was 0.467; in experiment [9], -0.424; in experiment [11], -0.174; in [16] it was 0.0375; in experiment [17], -0.0313; in experiment [18], 0.185. Further, the composite z-score in [19] stood at 0.199; in [20], 0.403. Moreover, the z-score in experiment [7] is -0.546; in experiment [10] it was -0.116 (inactive); in [12] it was 1.13 (inactive); in experiment [13], 0.867 (inactive); in experiment [14] it was -0.157 (inactive); in experiment [15] it was 1.45 (inactive).
Take `CCN1C(=O)[C@H]2[C@H]3[C@H](O)[C@H](O)CC(=NNC(=O)OCc4ccc(OC)cc4)[C@H]3CC[C@H]2C1=O`: the composite z-score was 0.0442 in experiment [1]; 0.0241 in experiment [2]; 0.0983 in experiment [3]; 0.171 in experiment [4]; -0.699 in experiment [5]; -0.623 in [6]. In addition, the composite z-score amounted to 0.107 in [8]; 0.77 in [9]; 0.153 in experiment [11]; 0.398 in [16]; 0.124 in experiment [17]; 0.275 in experiment [18]. Also, the values for the composite z-score in experiment [19] and in experiment [20] were -0.023 and -0.121, respectively. The z-score is 0.647 in experiment [7]; -0.716 (inactive) in [10]; -0.0769 (inactive) in experiment [12]; 0.619 (inactive) in [13]; 0.344 (inactive) in [14]; -0.287 (inactive) in experiment [15].
On to `CCOC(=O)[C@H](Cc1ccccc1)NC(=O)CCC1CC(OC(=O)NCc2cccc3ccccc23)CC2(CCCC(COC(=O)NCCCN3CCCC3=O)O2)O1` (stereo not given in full), for which the composite z-score in [1] was determined as 0.903; in experiment [2], 1.05; in experiment [3], 0.222; in experiment [4], 0.951; in experiment [5], 0.625; in experiment [6], 0.467. The composite z-score was 0.539 in [8]; 0.0826 in experiment [9]; 0.0828 in experiment [11]; 0.609 in experiment [16]; -0.154 in experiment [17]; 0.0655 in experiment [18]. Moreover, the composite z-score came to 0.327 in [19] and 0.63 in [20]. For the same molecule, the z-score in experiment [7] is 1.21; in experiment [10], 0.782 (inactive); in experiment [12], -0.486 (inactive); in [13] it was -1.02 (inactive); in experiment [14], -0.072 (inactive); in experiment [15], 0.309 (inactive).
On to `C=CCN(C(=O)C1N(C(C)(C)CO)C(=O)C2C(C(=O)O)C3C=CC21O3)c1ccc(OC)cc1` (stereo not given), for which the composite z-score in [1] was -2.21 and -2.2; in experiment [2], -1.08 and -1.45; in [3], -0.488 and -0.747; in [4] it was -1.1 and -1.88; in [5] it was -2.74 and -3.18; in experiment [6], -2.91 and -2.56. The composite z-score was -2.07 and -3.54 in experiment [8]; -1.08 and -2.01 in experiment [9]; -0.737 and -0.572 in [11]; -1.73 and -1.67 in [16]; -0.227 and -0.38 in experiment [17]; -2.67 and -1.85 in experiment [18]. Besides, the composite z-score in [19] was -1.25 and -2.3; in experiment [20], -0.639 and -2.16. Besides, the z-score is 0.869 and 0.79 in experiment [7]; -2.06 (inactive) and -1.09 (inactive) in experiment [10]; -0.265 (inactive) and -0.156 (inactive) in experiment [12]; 1.42 (inactive) in [13]; -0.761 (inactive) and -0.501 (inactive) in experiment [14]; -1.27 (inactive) and -0.62 (inactive) in experiment [15].
